PI5P4K alpha inh – PI5P4K alpha (human) kinase inhibition | PI5P4Kalpha enzyme, ADP-Glo luminescence, 60 min; stronger effect = lower value | max response, % | P48426 | AID 652105 | 1.2% of 330,000 active; active = max response of -50% or lower; inconclusive = between -30% and -50%; inactive = -30% or higher; note: value at the top dose of about 77 µM; % is set by controls: 0 for no effect and ±100 for the full control effect
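Luminescence from ADP-Glo served as readout of PI5P4Kalpha activity in a qHTS format. Reaction: enzyme, substrate, compound, ATP at 5 microM final, 60 min at RT.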
HP1b chromo inh – inhibitors of HP1-beta chromodomain binding to methylated histone tails; Potency, µM (doses to about 114 µM), without a hit: at the top dose activity change, negative = inhibition, hits mostly inhibitors; 0.56% of 390,000 active; AlphaScreen HP1-beta / biotin-H3K9me3 peptide binding; P83916; note: potency is the fitted concentration of half-maximal effect; nearly all actives have a fitted effect of over 70% in size
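Compound inhibition of the preformed complex between 50 nM HP1-beta and 50 nM biotinylated H3K9me3 peptide was read by AlphaScreen. Buffer was PBS pH 7.4 with 0.01% Tween-20. Incubations ran 30 min at room temperature, with 10 ug/mL donor/acceptor beads.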
BAZ2B block – BAZ2B (human) inhibition; AlphaScreen BAZ2B-H3K14Ac peptide displacement; Potency, µM (top dose mostly 114 µM), without a hit: top-dose activity change, negative = inhibition, usual class: inhibitors; 4.4% of 360,000 active; AID 504333; note: potency is the fitted concentration of half-maximal effect; % is set by controls: 0 for no effect and ±100 for the full control effect; nearly all actives have a fitted effect of over 60% in size
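AlphaScreen luminescence quantifies BAZ2B engagement of H3K14Ac peptide; the protein and biotinylated peptide are both at 50 nM final, buffer PBS pH 7.4 with 0.01% Tween-20, all steps at room temperature.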
JMJD2A Tudor inh – inhibitors of human JMJD2A Tudor domain. AlphaScreen JMJD2A-Tudor / H3K4me3 peptide binding. Potency, µM (top dose mostly 114 µM), for the others: at the top dose activity change, negative = inhibition, usual class: inhibitors. 4.4% of 390,000 active. AID 504339; note: potency is the fitted concentration of half-maximal effect; % is set by controls: 0 for no effect and ±100 for the full control effect; nearly all actives have a fitted effect of over 50% in size
PLK1 PBD inh – PLK1 (human) polo-box domain binding inhibition. P53350. Plk1 PBD binding of FITC phosphopeptide, fluorescence polarization. Potency, µM, for the others: max response, negative = inhibition, most hits filed as inhibitors. 2.8% of 360,000 active; note: potency is the fitted concentration of half-maximal effect; series mostly up to about 57 µM; % is set by controls: 0 for no effect and ±100 for the full control effect; nearly all actives have a fitted effect of over 65% in size
Target sequence (P53350 whole entry, looked up, the tested form may be a part): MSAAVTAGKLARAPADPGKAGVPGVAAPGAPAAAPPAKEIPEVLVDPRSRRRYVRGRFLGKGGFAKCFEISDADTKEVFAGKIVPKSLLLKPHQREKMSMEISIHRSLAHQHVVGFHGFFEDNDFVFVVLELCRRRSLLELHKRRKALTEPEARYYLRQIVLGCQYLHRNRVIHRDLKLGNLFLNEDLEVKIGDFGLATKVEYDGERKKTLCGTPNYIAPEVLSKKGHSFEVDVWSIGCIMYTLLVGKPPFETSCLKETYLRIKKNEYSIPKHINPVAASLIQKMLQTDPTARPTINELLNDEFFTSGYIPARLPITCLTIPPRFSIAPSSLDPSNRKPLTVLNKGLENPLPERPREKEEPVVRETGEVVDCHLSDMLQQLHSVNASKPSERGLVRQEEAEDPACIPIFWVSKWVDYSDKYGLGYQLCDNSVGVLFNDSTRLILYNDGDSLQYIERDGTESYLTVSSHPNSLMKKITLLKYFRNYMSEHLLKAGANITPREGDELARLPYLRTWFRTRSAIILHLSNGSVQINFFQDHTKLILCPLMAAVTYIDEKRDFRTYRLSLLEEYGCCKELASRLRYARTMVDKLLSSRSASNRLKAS
G9a block – inhibitors of human histone lysine methyltransferase G9a | Q96KQ7 | G9a H3K9 monomethylation, AlphaScreen, 2 h | Potency, µM (titrated, usually from 102 µM), for inactives: at the highest dose activity, negative = inhibition, hits mostly inhibitors | 8.8% of 350,000 active; note: potency is the fitted concentration of half-maximal effect; % is set by controls: 0 for no effect and ±100 for the full control effect; nearly all actives have a fitted effect of over 75% in size
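Using a bead-based AlphaScreen, monomethylated H3K9 product from 2 h room-temperature reactions (G9a 20 nM, peptide 500 nM, SAM 20 uM) was detected with 0.5 ug/mL rabbit anti-H3K9me1 antibody.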
Starred values were filed as active, the others as inactive; ? = inconclusive; . = no result given; ! = a repeat was not active; [ ] = dose if it differs, or a comment. Only some compounds are listed: those with a hit (about 12% of all), similar ones and a draw of the others. Unless noted, calls come from the whole dose curve; as a rule, active = well fitted curve in the direction sought with a large enough effect; inconclusive = small, poorly fitted or top-dose-only effect, or another doubt; inactive = no such curve, though single readings can be large; an effect the other way counts as inactive or inconclusive.

SMILES	PI5P4K alpha inh	HP1b chromo inh	BAZ2B block	JMJD2A Tudor inh	PLK1 PBD inh	G9a block
Cc1ccc(SCC(=O)OCC(=O)NC2CCCCCCC2)cc1	14	79%	32%	21%	-1%	9%[0.501 µM]
Cc1cc(NS(=O)(=O)c2ccc(NC(=O)c3c(F)c(F)c(F)c(F)c3F)cc2)nc(C)n1	-7	28%	-3%	-7%	-2%	7%
COC(=O)C(C(=O)OC)c1ccccc1CNS(=O)(=O)c1ccc(C)cc1	0	.	.	.	-3%	.
Fc1ccc(C2NC(=S)NC3=C2N2CCC3CC2)cc1 (stereo not drawn)	.	23%	-17%	-13%	-2%	-40%[59 µM]
Cc1cc(OCC(=O)NNC(=S)NC(=O)c2cccs2)ccc1Cl	4	12%	-1%	-16%	-15%	32µM*
Cc1cccc(C)c1NC(=O)C1c2cccc[n+]2CC(=O)N1Cc1ccc2c(c1)OCO2 (stereo not drawn)	-4	29%	-4%	-16%	-23%	8.9µM*
Cc1ccc(C2=NS(=O)(=O)N(C)C(C(=O)Nc3ccc4c(c3)OCO4)=C2)cc1	1	-11%	?	?	-4%	79µM*
COC(=O)C1=C(C)N(CCC2=CCCCC2)C(=O)C1	1	-5%	8%	50µM*	?	-2%[12.7 µM]
CN1CCCCCC1=Nc1ccccc1C#N	1	13µM*	45µM*	1.8µM*	-1%	?
Cc1ccc(Nc2nnns2)cc1	?	?	-37%	-23%	24µM*	5.6µM*
Cc1ccc(C2CC(C(F)(F)F)n3ncc(C(=O)NCc4ccco4)c3N2)cc1 (stereo not drawn)	.	-15%	?	?	4%	45µM*
S=c1[nH]cc(-c2ccccc2)n1-c1cccc(Cl)c1	-27	19%	-33%	56µM*	-7%	1.1µM*
O=C(CCS(=O)(=O)c1cc2c(cc1Cl)NC(=O)CO2)NCc1ccccc1	10	13%	-12%[57.1 µM]	?	27µM*	-3%
CCOc1ccc(OCCC(=O)N2CCN(S(=O)(=O)c3cccc(F)c3)CC2)cc1	7	12%	-32%	-24%	-5%	-3%[0.501 µM]
O=C(O)CCCn1nc(-c2ccccc2)c2ccccc21	2	23%	-2%	-10%	-17%	-3%[59 µM]
CC(C)OC(=O)n1c(=S)oc2ccccc21	.	10%	?	9%	-8%	?
CCN(CC)CCNC(=O)CCn1c(=O)c2cccn2c2cccnc21	.	5%	-4%	-5%	.	-32%[59 µM]
Cc1cc2cc(CNC(=O)c3ccc(C)c([N+](=O)[O-])c3)ccc2[nH]1	1	-12%	?	?	-13%	56µM*
CNC(=S)NNC(=O)COc1cccc(C)c1C	0	10%	3%	40µM*	-4%	7.9µM*
COc1cc(NS(=O)(=O)c2ccc(NC(=S)NC(=O)/C=C/c3ccc(OC)c(OC)c3)cc2)ncn1	-10	22µM*	13µM*	-24%[11.4 µM]	13µM*	40µM*
O=C1/C(=C\c2ccccc2)SC(=S)N1CCC(=O)N1CCCCC1CCO (stereo not drawn)	-4	35%	?	-3%	-13%	?
CCN(CC)c1ccc(C2CC(=O)Nc3cc(OC)c(OC)cc32)cc1 (stereo not drawn)	6	-48%	45µM*	50µM*	-3%	?
CCOCCCn1c(=S)[nH]c2cc(C(=O)NCCc3ccc(OC)c(OC)c3)ccc2c1=O	3	53%	-1%	3%	0%	.
Cc1cc(C)cc(NC(=O)CN2CCc3ccccc3C2)c1	3	-44%	32µM*	40µM*	-5%	27%[0.501 µM]
CCN(CC)CCN1C(=O)C(=O)/C(=C(/O)c2c(C)[nH]c(C(=O)OC)c2C)C1c1ccccc1 (stereo not drawn)	2	18%	1%	-18%	-8%	8%[12.7 µM]
SMILES	PI5P4K alpha inh	HP1b chromo inh	BAZ2B block	JMJD2A Tudor inh	PLK1 PBD inh	G9a block
Cc1cc(C(=O)OCC(=O)Nc2cccc(S(=O)(=O)N3CCOCC3)c2)c(C)o1	-16	-31%	-9%	-10%[11.4 µM]	27µM*	-50%[59 µM]
O=c1oc2ccccc2c(Nc2cc3ccccc3cc2O)c1[N+](=O)[O-]	?	-8%	11µM*	?	?	?
CCC(=O)OC1(C)C(=O)C=C2C=C(CCCC(=O)OC)OC=C2C1=O (stereo not drawn)	?	-23%	.	?	?	.
CC(=O)C1=C(O)C(=O)N(Cc2cccnc2)C1c1ccccc1 (stereo not drawn)	.	41%	1%	-7%	1%	?
CCOc1ccc(CCNC(=O)COC(=O)c2ccc(OC(C)C)cc2)cc1OCC	7	12%	2%	-26%	-1%	8%[2.33 µM]
CCn1c(C)c(C)c2cc(C(=O)NCCCN3CCCCC3C)ccc21 (stereo not drawn)	11	3%	?	?	-15%	-14%[59 µM]
Cc1cc(=O)nc2c3ccccc3n(C(C)C(=O)NCCC(C)C)n12 (stereo not drawn)	-2	1%	0%	-3%[11.4 µM]	27µM*	-2%
COc1cc2c(cc1OC)-c1n[nH]c(=S)n1C(C)(C)C2	-25	41%	-3%	40µM*	?	4µM*
N#C/C(=C/c1ccc(-c2ccc(C(=O)O)c(Cl)c2)o1)C(=O)NCC1CCCO1 (stereo not drawn)	-21	-12%	56µM*	-6%	-7%	?
O=C(NCCCN1CCN(c2ccccc2F)CC1)c1ccc2nc(N3CCCCC3)sc2c1	.	-19%	-11%	?	.	11µM*
CCCCCCCN1CCC(=O)N(CCO)CC1	-8	30%	-2%	-6%	-1%	9%
CCOC(=O)c1ccc(-n2c(CN3CCOCC3)nc3ccc([N+](=O)[O-])cc3c2=O)cc1	1	43%	-18%	-18%	-1%	45µM*
O=C(NCCSCc1ccccc1)C1CCN(S(=O)(=O)Cc2ccccc2)CC1	.	76%	16%	7%	.	-9%[59 µM]
O=C(CNC(=O)c1ccccc1)NCCc1ccc(O)c(O)c1	.	.	-19%	.	.	8.9µM*
CN(C)c1ccc(/C=N\Nc2ccccn2)cc1	-1	?	25µM*	?	-3%	40µM*
O=C(NCCO)/C(=C\c1cccc([N+](=O)[O-])c1)NC(=O)c1cccs1	1	.	.	.	-1%	.
CN(C)c1nc(C(=O)NN)nc(N(C)C)n1	.	50%	0%	-19%	-8%	33%[12.7 µM]
Cc1cnc(CNC(=O)c2ccc3sc([C@H]4C[C@H](O)[C@@H](CO)O4)nc3c2)cn1	1	.	.	.	-4%	.
Cn1c(SCC(=O)c2ccc3c(c2)OCO3)nnc1C1COc2ccccc2O1 (stereo not drawn)	-17	37%	6%	50µM*	?	?

High-throughput results: PubChem BioAssay, National Center for Advancing Translational Sciences (NCATS)
